Results on 40 compounds are retold here after PubChem BioAssay (NCATS).

SMILES strings stand for the structures. Some of the results follow. Records with an inconclusive call do not appear. The source made the active and inactive calls. Calls come from the whole dose curve; as a rule, active = well fitted inhibition curve with a large enough effect; inconclusive = small, poorly fitted or top-dose-only effect; inactive = flat fitted curve, though single readings scatter.

The assay can be described thus: qHTS Assay for Inhibitors of Fructose-1,6-bisphosphate Aldolase from Giardia Lamblia: Coupling assay counterscreen confirmation (AID 2795). Note: nearly all actives have a fitted effect of over 55% in size. The conditions noted are these: GAPDH coupling enzyme counterscreen, biochemical; series mostly up to 57.5 µM. The source says:
NIH Chemical Genomics Center [NCGC]
NIH Molecular Libraries Probe Production centers Network [MLPCN]
Assay Provider: Osnat Herzberg, University of Maryland
The objective of this project is to obtain compounds that inhibit Giardia lamblia growth. G. lamblia is a human pathogen which afflicts impoverished nations; it is the most common cause of outbreaks of diarrhea in the United States. During the course of our study of potential drug targets in Giardia, we have identified the Class II (Zn2+ functions in electrophilic catalysis) fructose-1,6-bisphosphate aldolase (FBPA) as an excellent candidate for drug targeting. FBPA is a key glycolytic pathway enzyme, essential for G. lamblia survival. The human FBPA belongs to the Class I aldolases, which have a different substrate binding site structure and a radically different catalytic mechanism (employing a lysine-Schiff base intermediate). Therefore, affinity-based or mechanism-based inhibitors of the Giardia FBPA are expected not to interfere with the catalytic function of the human FBPA.
A glyceraldehyde-3-phosphate dehydrogenase/triose phosphate isomerase/NAD/arsenate coupled assay was adapted to the 1536-well HTP format for use in the primary screen. This was done by coupling it to a diaphorase/resazurin/resorufin reaction that can be monitored by fluorescence (excitation, 544 nm; emission, 590 nm). Compounds identified in this screen will be further evaluated by coupling the glycerol-3-phosphate/triose phosphate isomerase/NADH assay to a phenazine methosulfate/tetranitroblue tetrazolium color reaction. False positives due to the dehydrogenases and diaphorase inhibition will be eliminated, and selectivity assay will triage inhibitors of mammalian triose phosphate isomerase and the Class I FBPA. G. lamblia FBPA inhibitors identified by the in vitro analyses will be examined for growth inhibition of Giardia trophozoites, and for cytotoxicity in human cells.
This assay specifically addresses whether activity observed in the primary screen (AID 2451) is related to inhibition of the coupling assay used, as opposed to inhibition of aldolase. Actives in this assay are considered inconclusive for activity against aldolase. Hits from the primary screen was run in this assay to confirm their inactivity against the coupling assay.
Step,Parameter,Value,Description
1,Coupling enzyme reagent,2 uL,glyceraldehyde-3-phosphate
2,Compound,23 nL,3.68 nM-57.5 uM final concentration
3,Time,10 min,RT Incubation
4,Substrate/detection Reagent,2 uL,Substrate + enzyme coupling system + AmpLite Red kit
5,Time,20 min,RT Incubation
6,Detector,525 nm/598 nm (Fluorescence),ViewLux Fluorescence Read (Read 1)
1,Medium-binding black solid-bottom Kalypsys plates. FRD or Kalypsys dispenser.
2,Compound Library (10 mM ,1:5 dilution). Pin-transferred for a [final] range of 3.68 nM-57.5 uM.
4,FRD or Kalypsys dispenser, 2 uL of reaction mixture. Bottle kept at 4C and covered in foil to protect from light.
6,ViewLux Protocol 1194; Excitation filter wheel A (525/20 Pol; BODIPY TMR FP), Emission filter wheel B (598/25 S; BODIPY TMR FP S).
Keywords: Fructose-bisphosphate aldolase, FBPA , Giardia lamblia , Giardia, HTS, Inhibitors
For orientation: qHTS replaces the single test concentration by a dilution series.
As to `COc1ccccc1CN1CCN(Cc2cc(OC)c(OC)cc2OC)CC1`, the compound was called inactive. Under `CSc1n[nH]c(=S)n1N` stands “inactive”.

Take `COc1ccc(Cl)cc1C(=O)NNC(=O)c1nc2nc(C)cc(C)n2n1`: the compound was called inactive. Under `Cc1ccc(C(=O)Nc2nnc(C3=COCCO3)o2)cc1C` stands “inactive”. Under `Cc1ccc(OCCCCc2c(C)n[nH]c2C)cc1` stands “inactive”.

Consider `CN1CCCc2cc(C#N)c(=O)[nH]c21`, for which the result was inactive. Under `Cn1c(=O)[nH]c(=O)c2c1[nH]c(=S)n2Cc1ccccc1` stands “inactive”; under `O=C(O)Cn1c(Cc2ccccc2)nc2ccccc21`, “inactive”. With `O=C(CN1CCN(Cc2ccccc2)CC1)Nc1ccc(F)c(F)c1`, the result was inactive. Under `CC(=O)NC1CCN(CC(=O)Nc2nccs2)CC1` stands “inactive”; under `Cc1ccc(S(=O)(=O)NNC(=S)NC(C)(C)C)cc1`, “inactive”; under `Cc1nnc(SCC2=C(C(=O)O)N3C(=O)C(NC(=O)Cn4nc(C)c(Cl)c4C)C3SC2)s1` (stereo not given), “inactive”. As to `C=CCNC(=S)/N=c1/ccccn1Cc1ccccc1`, the compound was called inactive. On to `O=C(NC(=S)Nc1ncccn1)c1ccccc1Br`, for which the outcome was inactive. Under `O=S(=O)(c1ccc(NC(=S)NN=C(C2CC2)C2CC2)cc1)N1CCOCC1` stands “inactive”; under `CNC(=S)N/N=C/c1ccc(N2CCOCC2)s1`, “inactive”. For the compound `O=[N+]([O-])c1cc([N+](=O)[O-])c2cccnc2c1O`, the compound was classed as inactive. To `O=C(Nc1ccccc1Cl)O/N=C(/c1ccccc1)c1ccccn1` belongs “inactive”; to `Cc1nc(N2CCOCC2)sc1C(=O)NN`, “inactive”. Under `COc1ccc(C(=O)NC(=S)N2CCCCC2c2cccnc2)cc1OC` (stereo not given) stands “inactive”; under `C=CCc1cc(C)ccc1OCCCn1ccnc1`, “inactive”; under `CCc1ccc2c(c1)C1(NN=C(c3ccccc3)S1)C(=O)N2` (stereo not given), “inactive”. Under `CCS(=O)(=O)c1cc([N+](=O)[O-])c(Sc2ccccc2N)s1` stands “inactive”; under `CN(C)CCOc1ccc(Cl)cc1C(C)(C)C`, “inactive”; under `C=C(C)CNC(=S)N/N=C/c1ccccc1OCC(=O)O`, “inactive”. As for `CCN(CC(=O)NC(=O)NCc1ccccc1)Cc1nc2ccccc2c(=O)[nH]1`, the result was inactive. To `CN1C(=O)/C(=C\c2ccc(-c3ccccc3)o2)SC1=S` belongs “inactive”; to `O=C(CSc1cccc[n+]1[O-])c1ccc(-c2ccccc2)cc1`, “inactive”; to `CC(C)(c1ccccc1)c1ccc(OCCN2CCCC2)cc1`, “inactive”. Under `O=C(CN1C(=O)COc2ccccc21)Nc1ccc(F)cc1` stands “inactive”; under `Cc1cnc(NC(=O)c2ccccn2)s1`, “inactive”. To `Cc1cccc(C)c1OCCN1CCOCC1` belongs “inactive”; to `CC1CCCN(S(=O)(=O)c2ccc(C(=O)Nc3nnc(-c4ccncc4)o3)cc2)C1` (stereo not given), “inactive”.

Consider `CN1CCN(CCCCOc2ccccc2-c2ccccc2)CC1`, for which the outcome was inactive. To `CCN1CCc2c(C#N)c(NCc3ccccc3)nc(NCCO)c2C1` belongs “inactive”; to `O=c1nc(N/N=C/c2ccco2)cn[nH]1`, “inactive”; to `Cc1cccc(-c2nnc(SCC(=O)O)n2Cc2ccccc2)c1`, “inactive”. To `Clc1cccc(CN2COc3c(cc(Cl)c4cccnc34)C2)c1` belongs “inactive”; to `Cc1cc(C)c2c(=O)[nH]c(SCC(=O)Nc3ccc(Br)cc3)nc2n1`, “inactive”; to `Oc1[nH]c2ccc(Br)cc2c1N=Nc1nn[nH]n1`, “inactive”.
